BCR signal inh: blocks chronic active B-cell receptor signaling; Potency, µM (series often up to 46.1 µM), inactives show top-dose activity change, negative = inhibition, usual class: inhibitors; ABC-DLBCL IkBa-CBG/CBR reporter, luminescence ratio, 4 h; AID 493014; hit rate 0.05% among 340,000; active means well fitted inhibition curve with a large enough effect in the signal ratio, with a control signal flat, not every such curve was filed as active; inconclusive means small, poorly fitted or top-dose-only effect, or effect the other way, or a change in a side signal; the % refers to the signal ratio;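 further: potency means the concentration at half of the fitted maximal effect; plate controls were basal doxycycline-induced cells for no effect and cells given 10 µM MG132 for full effect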
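Compounds up to 46 uM were incubated four hours with TMD8 cells whose green CBG68 luciferase is fused to IkappaBalpha; red CBR luminescence normalised the signal, and concentration-effect curves were fitted to fusion, red and ratio data.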
D1 antag: antagonists of human D1 dopamine receptor; HEK293 TREx D1 cells, calcium flux, dopamine EC80; active compounds read low; activity change, negative = inhibition, % at 10 µM; hit rate 3.2% among 360,000; AID 504652; in the data active means activity change below about -30%; further: on the % scale 0 is the no-effect control and ±100 the full control effect
Target sequence (P21728 whole entry, looked up): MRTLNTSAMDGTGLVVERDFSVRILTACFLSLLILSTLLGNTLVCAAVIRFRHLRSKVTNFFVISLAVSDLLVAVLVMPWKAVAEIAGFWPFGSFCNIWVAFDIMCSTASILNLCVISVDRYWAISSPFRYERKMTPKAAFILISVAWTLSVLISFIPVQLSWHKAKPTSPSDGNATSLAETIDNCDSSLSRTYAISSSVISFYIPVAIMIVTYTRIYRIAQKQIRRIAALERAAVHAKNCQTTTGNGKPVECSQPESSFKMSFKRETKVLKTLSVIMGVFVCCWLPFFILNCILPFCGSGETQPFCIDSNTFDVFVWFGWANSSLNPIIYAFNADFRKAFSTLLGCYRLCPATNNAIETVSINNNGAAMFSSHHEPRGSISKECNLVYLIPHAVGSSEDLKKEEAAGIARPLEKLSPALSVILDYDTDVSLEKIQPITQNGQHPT
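Tetracycline-induced HEK293 Trex D1 cells, force-coupled to calcium, dye-loaded; compounds added and read 180 s, then EC80 dopamine added and calcium flux tracked kinetically another 180 s.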
D1 potentiator: human D1 dopamine receptor positive modulation. HEK293 TREx D1 cells, calcium flux, dopamine EC20 potentiation. hit rate 0.036% among 360,000. potentiation, % at 10 µM; in the data active means potentiation above about 30%; further: 0% is about no effect
DRD3 agonist: D3 dopamine receptor (human) agonism; D3R DiscoveRx beta-arrestin cells, luminescence, 90 min; max activation, %; hit rate 0.58% among 410,000; AID 652048; in the data active means max activation above about 30%; further: 0% is about no effect
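Agonist-mode cell screen: cells plated at 1500/well and incubated overnight at 37 °C, then exposed to library compounds for 90 min at 37 °C. Detection reagent was added for 30–60 min at room temperature, and luminescence was read.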
D1 ag: activates the human D1 dopamine receptor; P21728; HEK293 T-REx D1 cells, calcium flux, agonist mode; activation, % at 2 µM; hit rate 1% among 360,000; in the data active means activation above about 30%; further: 0% is about no effect
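Agonism was scored from calcium flux recorded over 180 s (1 read/s) after pintool compound addition, following a 10-cycle baseline. Cells were inducible force-coupled HEK293 TREx D1, plated overnight at 30 C and loaded with no-wash calcium dye.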
DRD3 antagonist: antagonists of human D3 dopamine receptor | D3R cells, DiscoveRx beta-arrestin luminescence, antagonist mode; active compounds read low | max response, negative = inhibition, % | AID 652054 | hit rate 2.5% among 360,000; in the data active means max response below about -50%; inconclusive means no clear call, values can overlap the other calls; further: on the % scale 0 is the no-effect control and ±100 the full control effect
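Cells expressing the human receptor were seeded at 1500 cells/well, incubated overnight at 37 degrees C in 5% CO2, then exposed to library compounds with dopamine controls for 90 minutes at 37 degrees C before luminescent detection.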
* hit, by the source's call; ? = inconclusive; . = no result given. Rows were chosen to be rich in hits. Some 6% of all compounds tested hit in one or more screens of this group.

SMILES | BCR signal inh | D1 antag | D1 potentiator | DRD3 agonist | D1 ag | DRD3 antagonist
COc1ccc(/C(C)=N/NC(=O)Cn2nc([N+](=O)[O-])cc2C)cc1 | 12% | 7 | 1 | 51* | 1 | 1
O=C1CCCN2N=C(SCC(=O)Nc3ccc(Cl)cc3)SC2=N1 | 1% | -9 | -5 | -8 | 10 | 3
COc1ccccc1N1CCN(c2c(CN3CCCC3)c(=O)oc3ccccc23)CC1 | . | -5 | -2 | -21 | 0 | .
Cn1cccc1-c1cc(C(=O)N/N=C/c2ccccc2Cl)[nH]n1 | ? | 15 | -2 | -15 | -1 | -78*
COc1ccc(CN(C)CC(=O)Nc2cc3oc4ccccc4c3cc2OC)c(OC)c1 | 4% | 3 | 3 | -8 | 7 | 29
Cc1csc(-c2nc3ccccc3n2C(C(=O)NC(C)(C)C)c2ccccc2)c1 (centres undefined) | . | . | . | 9 | . | 27
COc1ccc(N2CCN(CCNC(=O)Nc3ccc([N+](=O)[O-])cc3OC)CC2)cc1 | -16% | 3 | -6 | -20 | 1 | -26
Cc1oc(-c2cccc(Cl)c2)nc1CN1CCCC(C(=O)NCc2ccc(F)cc2)C1 (centres undefined) | . | -5 | -4 | -21 | 2 | .
CCN(CCCNC(=O)c1cc2c(Cl)nc3ccccc3c2s1)Cc1ccccc1 | . | -5 | -5 | -16 | 8 | .
CCC(C)NC(=O)CSc1nc(-c2ccc(F)cc2)cc(C(F)(F)F)n1 (centres undefined) | . | -4 | -5 | 0 | 2 | .
COc1cccc(NC(=O)N(CCCN2CCOCC2)C(C)c2cc3ccccc3o2)c1 (centres undefined) | ? | 0 | -1 | -52 | 4 | -70*
CCn1c(=O)cc(SCC(=O)NCCCN2CCN(c3ccc(F)cc3)CC2)c2ccccc21 | -6% | -3 | 2 | -49 | 2 | -68*
COc1ccc(/C=N/Nc2snc(SC)c2C#N)cc1OC | ? | 16 | -8 | 0 | 0 | 0
O=C(N/N=C/c1ccccn1)c1cc(-c2ccc(Cl)cc2)nc2ccccc12 | ? | 5 | 4 | -26 | 1 | -67*
N#Cc1cccc(N=c2ssnc2Cl)c1 | ? | -12 | 1 | 1 | 6 | -3
COc1ccc(-c2cc(C(F)(F)F)nc(SCC(=O)Nc3ccc(C(C)=O)cc3)n2)cc1 | . | -44* | -5 | 0 | 1 | .
Cc1cc(C)c(-c2csc(NC(=O)C3=COCCO3)n2)c(C)c1 | -19% | -30* | -4 | -10 | 12 | -8
O=C(NC1CCCc2c1cnn2-c1ccc(F)cc1F)c1cnccn1 (centres undefined) | ? | -4 | 7 | -2 | 5 | 3
CCc1ccc(-c2cc(C(=O)Nc3ccc(S(=O)(=O)NC(C)=O)cc3)c3ccccc3n2)cc1 | ? | -6 | -3 | -13 | 12 | -93*
OC(COC(c1ccccc1)c1ccccc1)CN1CCc2ccccc2C1 (centres undefined) | -9% | -25 | -2 | -12 | 7 | -54*
Cc1cccc(OCC(=O)N/N=C\c2cn(C)c3ccccc23)c1 | -5% | -34* | -1 | 11 | 22 | 2
Cc1nc(CN(C)C(=O)c2cc(COc3ccc4ncccc4c3)on2)cs1 | -27% | -37* | -2 | 5 | 16 | 35
CC1(C)CC(C)(c2ccc(O)cc2O)N(c2ccc3ccccc3c2)C(=S)N1 (centres undefined) | ? | -4 | -7 | -24 | 0 | -62*
CCOc1cc(C(=O)Nc2ccc(N3CCN(S(C)(=O)=O)CC3)cc2)cc(OCC)c1OCC | ? | 11 | 5 | 2 | 1 | 9
C#Cc1ccc([C@@H]2C=C(C(=O)O)O[C@H](OCc3ccc(CO)cc3)C2)cc1 | -8% | -39* | -6 | 18 | -3 | 26
O=C(CC[C@H]1O[C@@H](n2cnc3c(NC(=O)c4ccccc4)ncnc32)[C@H](O)[C@@H]1O)NCC1CCCCC1 | . | . | . | 6 | . | 13
CC#CC[N+](C)(C)CCCCCCCCCCCC | ? | 6 | 3 | -4 | 34* | 4
Cc1cccc(CNC(=O)c2oc3c(c2C)-c2nn(Cc4ccccc4Cl)cc2CC3)c1 | . | 0 | 0 | -20 | 1 | .
COc1cc(OC)nc(C(NC(=O)C2CCN(Cc3ccc(N(C)C)cc3)CC2)c2ccc(F)cc2)n1 (centres undefined) | . | . | . | -15 | . | ?
Cc1ccc(C2(C)NC(=O)N(CC(=O)Nc3ccc4c(c3)CCC4)C2=O)cc1 (centres undefined) | -3% | -5 | 2 | 0 | 10 | -7

Screening results from PubChem BioAssay.
